Rows were chosen to be rich in hits. Some 0.3% of all compounds tested hit in one or more screens of this group.
NPYLR7 ag = activates Aedes aegypti NPYLR7 receptor | 0.15% of 270,000 active | AID 1259423 | activation, % at 10 µM | HEK293T NPYLR7/Galpha15, GCaMP6s calcium fluorescence; in the data active = activation above about 40%;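 note: 0% = vehicle and 100% = reference agonist at the receptor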
hcGAS inh = blocks human cGAS activity | AID 1259398 | inhibition, % at 12.5 µM | Q8N884 | recombinant h-cGAS, ATP depletion, Kinase-Glo luminescence | 0.081% of 290,000 active;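 note: 0% = vehicle reaction and 100% = reaction without DNA for no activity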
Target sequence (Q8N884 whole entry, looked up): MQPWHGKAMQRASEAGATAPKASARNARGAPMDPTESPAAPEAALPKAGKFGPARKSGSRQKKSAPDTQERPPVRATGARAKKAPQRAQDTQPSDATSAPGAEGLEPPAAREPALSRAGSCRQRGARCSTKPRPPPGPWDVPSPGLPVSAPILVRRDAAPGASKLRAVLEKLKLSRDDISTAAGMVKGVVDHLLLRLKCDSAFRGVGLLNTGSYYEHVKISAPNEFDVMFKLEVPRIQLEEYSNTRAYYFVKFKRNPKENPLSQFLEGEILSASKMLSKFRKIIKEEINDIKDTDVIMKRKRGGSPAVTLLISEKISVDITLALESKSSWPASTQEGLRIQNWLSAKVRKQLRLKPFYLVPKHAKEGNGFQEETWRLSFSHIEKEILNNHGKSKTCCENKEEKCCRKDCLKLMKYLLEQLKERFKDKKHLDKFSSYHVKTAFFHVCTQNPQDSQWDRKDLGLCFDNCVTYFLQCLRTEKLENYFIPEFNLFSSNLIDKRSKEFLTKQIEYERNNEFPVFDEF
mcGAS inh = mouse cGAS inhibition by luminescence; Q8C6L5; recombinant cGAS, Kinase-Glo ATP depletion luminescence; inhibition, % at 12.5 µM; 0.15% of 160,000 active; AID 1259399;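 note: 0% = negative control wells and 100% = reference inhibitor with no enzyme activity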
Starred values were filed as active, the others as inactive; x = not tested or not shown; + = active, no number; ! = repeats disagree. Cut-off read from the data, not from the text of the source, unless noted: active = inhibition above about 40%; inactive = the rest.

SMILES	NPYLR7 ag	hcGAS inh	mcGAS inh
S=c1oc(-c2sc3ccccc3c2Cl)nn1CN1CCOCC1	2	43*	24
Cc1ccc(C(=O)C=Cc2ccc(N(C)C)cc2)o1	75*	-7	x
COc1ccc(CCNC(=O)c2ccccc2N2CCC(NC(=O)c3ccc(OC)c(OC)c3)CC2)cc1OC	8	0	-3
C#CCOCC(O)CN(Cc1cccn1Cc1ccccc1C)C1CC1 (centres undefined)	35	-5	41*
CC(C)(C)c1ccc(-c2nc3ccc(Cl)cn3c2NCc2ccccc2)cc1	-4	-6	-7
CCOC(=O)N1CCN(C(=O)c2cn(C/C=C/c3ccccc3)nn2)CC1	0	-1	x
Cc1ccc(NC(=O)Cn2c(=O)n(Cc3ccccc3)c(=O)c3oc4ccccc4c32)c(C)c1	9	-10	-7
O=C(O)CCN1C(=O)/C(=C/c2ccc(O)cc2)SC1=S	92*	-4	0
O=C(Nc1ccc(Cl)cn1)c1ccc(Cn2cc(Br)c([N+](=O)[O-])n2)cc1	1	3	x
CCOc1cccc2cc(-c3nc4ccccc4[nH]3)c(=Nc3ccccc3Cl)oc12	16	-1	-6
O=C1S/C(=C/c2ccc(F)cc2)C(=O)N1CCn1cnnn1	2	-5	x
O=C1NC(=NS(=O)(=O)c2ccccc2)SC1=Cc1cc([N+](=O)[O-])ccc1O	61*	35	75*
CO[C@@]1(NC(=O)C2SC(=C(C(N)=O)C(=O)O)S2)C(=O)N2C(C(=O)O)=C(CSc3nnnn3C)CS[C@@H]21 (some centres undefined)	-4	-1	x
O=C(O)c1cc(Br)c2ccccc2c1O	-6	39	68*
Cc1cc(O)c(CN2CCN(CCO)CC2)c2c1C(=O)/C(=C/c1cccs1)O2	28	-4	-7
N#CC(C(=O)/C=C/c1nccs1)C(=O)Nc1cccc(Cl)c1Cl (centres undefined)	-1	46*	x
CCOC(=O)CCC(=O)N1CCC(Cc2ccc(-n3cccc3)cc2)CC1	-1	-4	-6
COC(=O)C1=C(C)NC2=C(C(=O)CC(c3ccc(Cl)cc3)C2)C1c1ccc(N(C)C)cc1 (centres undefined)	0	0	0
N#Cc1ccccc1NC(=O)C1=COCCO1	17	-5	x
O=c1[nH]c2ccc(Cl)cc2o1	7	-4	x
CCOC(=O)/C(=C/c1ccccc1[N+](=O)[O-])NC(=O)c1c(-c2ccccc2)noc1C	-15	1	-1
O=C(NCC1Cc2cccc(F)c2O1)c1ccc(F)cc1 (centres undefined)	5	-1	-4
Cc1ccc(C(=O)OCC(=O)c2ccc([N+](=O)[O-])cc2)o1	0	-7	-9
O=C1CN(Cc2cccc3cccnc23)CC(OCc2ccccn2)CN1C1CCCCC1 (centres undefined)	13	0	-14
CCCn1c2c(c(=O)n(C)c1=O)C(=O)C(=Cc1ccc(N(C)C)cc1)N2	259*	-2	-5
SMILES	NPYLR7 ag	hcGAS inh	mcGAS inh
COc1ccc(-c2cc3c(cn2)nc(NCc2ccccc2)n3C)c(C)c1	-2	-2	-5
CC(C)(C)c1cc2nc(C(=O)N3CCc4ccccc4C3)cc(-c3ccccc3F)n2n1	-13	1	1
CCN1/C(=C\C=C2/SC(=NCc3ccccc3)N(C)C2=O)Sc2ccccc21	-5	0	1
Cc1noc(CN(C)C(=O)CCC(C)N2CCN(C)CC2)n1 (centres undefined)	x	0	0
COc1cc2oc(=O)c3c4c(cc5ccc(c1CCN(C)C)c2c53)OCO4	2	44*	52*
COc1cccc(-c2cc(C(=O)N(CCC(=O)NCCC3CCCN3C)CC(C)C)no2)c1 (centres undefined)	6	+	x
Cc1ccccc1-n1nc(C)c(-c2ccccc2)c1NC(=O)CN(CC(C)C)S(=O)(=O)c1ccc([N+](=O)[O-])cc1	-1	-7	-5
Cc1cc(O)c(CN2CCCC2)c2c1C(=O)/C(=C/c1cc3ccccc3o1)O2	57*	-3	-2
CCCc1cc(=O)n(CC(=O)Nc2ncccc2C)cn1	19	-7	x
CCOCCCN1COc2ccc3c(c2C1)O/C(=C\c1ccc(OC)cc1)C3=O	42	-6	-8
O=c1oc2cc(O)ccc2cc1-c1nnc(-c2ccccc2)o1	35	9	-6
COc1ccc(CN2C3CCC2CC(NC(=O)C24CC[C@@](C)(C(=O)O2)C4(C)C)C3)c(OC)c1 (some centres undefined)	3	-5	76*
Cc1[nH]ccc2c1[nH]c1cc(=O)ccc12	-4	49*!	43*
CCCc1cc(=O)n2[nH]c(COC)c(-c3ccc(C)cc3)c2n1	-17	-5	x
C[n+]1c2cc(N)ccc2cc2ccc(N)cc21	120*	68*	x
O=C(NCc1ccccn1)c1ccc(NC(=O)c2ccco2)cc1	19	-14	x
CN(C(=O)CCl)c1nnc(C23CC4CC(CC(C4)C2)C3)s1	0	-1	60*
CCCCC(=O)Nc1sc2c(c1-c1nc3ccccc3s1)CCN(C(C)=O)C2	3	-1	x
Cc1ccc(N2CCN(C(=O)c3snc4c(=O)n(CC(C)C)c(=O)[nH]c34)CC2)c(C)c1	-9	-5	x
O=C(NCCN1CCCC1)c1cc2n(n1)CCN(Cc1ccccc1C(F)(F)F)C2=O	9	3	-3
COc1ccc(CN2CCN(Cc3cccn3-c3ncccn3)CC2CCO)c(C)c1C (centres undefined)	49*	-6	-9
N#Cc1ccc([N+](=O)[O-])c(O)c1	-7	3	x
N=C1/C(=C/c2ccccc2)C(=O)N=C2SC(Cc3ccccc3)=NN12	-1	36	x
O=C1NC(=S)S/C1=C/c1cc(Br)c(O)c(Br)c1	24	35	43*
O=C(NCCc1cn2c(n1)CCCC2)c1ccccc1O	7	-5	x
SMILES	NPYLR7 ag	hcGAS inh	mcGAS inh
Cc1nc(SCCO)c2c3c(sc2n1)CCCC3	-1	-5	7
c1csc(-c2cnc3ccc(-c4ccncc4)nn23)c1	8	2	5
C=CCN1C(=O)/C(=C\c2ccc(N(C)C)cc2)SC1=S	7	-7	-7
O=c1cc(-c2cc(O)c(O)c(O)c2)oc2cc(O)cc(O)c12	22	22	x
COCc1[nH]n2c(=O)cc(Cc3ccccc3)nc2c1-c1ccccc1	-4	56*	x
O=c1ccc(-c2cccs2)nn1CCNS(=O)(=O)c1cccc(C(F)(F)F)c1	2	-2	-7
COc1cc(C(=O)C=Cc2ccc(OC(F)F)cc2)ccc1O	-6	-1	35
CC(O)CC(C)(C)CNC(=O)C(C)(C)c1cccc(C#N)c1 (centres undefined)	1	-19	-17
N#CC1C(=N)SC(=N)C(C#N)C1c1ccc(Cl)cc1Cl (centres undefined)	164*	7	x
CCOc1cc(C=C2N=C(c3ccc(Cl)cc3)OC2=O)ccc1OCC(=O)N(C)C	18	-8	-8
COc1cccc(C(CN2CCN(C(=O)COC(C)=O)CC2)OCc2cccc(Cl)c2)c1 (centres undefined)	x	-8	-8
Nn1c(O)c(C2=c3cc([N+](=O)[O-])ccc3=NC2=O)sc1=S	1	-4	x
COc1cc(CNCCN(C)C)cc2c1OCO2	2	-7	-4
COc1ccc(CN2COc3ccc4c(c3C2)O/C(=C\c2ccncc2)C4=O)cc1OC	33	-2	7
CN1C(=O)CC(C(=O)Nc2ccccc2F)SC1=Nc1cccc(Cl)c1 (centres undefined)	1	-4	-6

Compound activity: PubChem BioAssay, Fisher Drug Discovery Resource Center
